# Compounds with a hit are over-represented: about 3.3% of the library has one in this group of screens.
# esBAF inh: Bmi1 luciferase reporter increase in mESCs, primary screen, esBAF inhibitor project, mouse ES cells, Bmi1 luciferase knock-in, single point; 24 h; 100% = twice the neutral-well signal; reporter increase, % at 12.5 µM; 350,000 tested, 2% active; in the data active = activation above about 40%; inconclusive = no clear call, values can overlap the other calls;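 note: 0% = median of the plate's neutral control wells and 100% = double that signal; a rise in the Bmi1 reporter signal indicates esBAF inhibition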
# Wnt bcat act: Wnt/beta-catenin pathway activators, primary screen, cell-based, plate reader, single point | Wnt/beta-catenin reporter cell assay, activator | activation, % at 9.35 µM | 300,000 tested, 1.2% active | AID 743398, 2014; in the data active = activation above about 30%, passing the limit was not always enough; inconclusive = no clear call, values can overlap the other calls;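 note: 0% = neutral control wells and 100% = positive control wells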
# FXN GAA850 act: FXN promoter activators, primary screen, cell-based, luciferase luminescence, HEK293 lucGAA850 | AID 540364, 2011 | HEK293 lucGAA850 FXN promoter luciferase reporter, 24 h; percent of 10 µM SAHA response | 360,000 tested, 0.56% active | activation, % at 6 µM;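 active = activation above the average of all compounds screened plus 3 SD, cutoff fixed separately per campaign, cut at about 7.5% in these data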;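 note: 0% = DMSO wells and 100% = 10 µM SAHA wells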
# MITF TRPM1 HTS: activators of MITF-driven TRPM1 promoter reporter, primary screen, cell-based, SK-MEL-5, luciferase, single point. SK-MEL-5 TRPM1-promoter luciferase, 24 h; % of positive control, neutral wells = 0. 300,000 tested, 0.75% active. AID 588334, 2011. activation, % at 12.5 µM;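 active = mean activation of at least 80% with every replicate also reaching 80%; inconclusive = mean reaches 80% but some replicate falls short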;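 note: 0% = neutral control wells and 100% = parthenolide positive control wells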
# Statin myotox sup: suppressors of statin myotoxicity in C2C12 myotubes, primary screen, cell-based, single point, plate reader; C2C12 myotubes + simvastatin, ATP luminescence, 48 h; scaled: DMSO 0, geranylgeraniol control 100; rescue of ATP level, % at 7.49 µM; 330,000 tested, 0.78% active; AID 602340, 2012;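 active = mean ATP rescue above about 67%, or every replicate alone reaching that limit, limit read from the data, passing the limit was not always enough; inconclusive = no clear call, values can overlap the other calls; inactive = mean under the limit and some replicate under it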;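 note: myotubes were challenged with 10 µM simvastatin during compound exposure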
# * hit, by the source's call; ? = inconclusive; · = not tested or not shown.
SMILES,esBAF inh,Wnt bcat act,FXN GAA850 act,MITF TRPM1 HTS,Statin myotox sup
COc1cccc(C(=O)Nc2ccc3c(c2)OC[C@@H](C)N(CCc2ccccc2)C[C@H](C)[C@H](OC)CN(C)C3=O)c1,1.4,·,·,·,36.0
COc1ccccc1C(=O)Nc1ccc2c3c(cccc13)CC2,61.8*,·,6.5,62.2,-2.3
O=C(NC(=S)Nc1ccc(N2CCCCC2)cc1)c1ccco1,31.5,27.9,3.5,110.1*,-36.3
CCC(=O)N1[C@H](CN(C)C(=O)c2ccccc2F)[C@@H](c2ccccc2)[C@@H]1CO,6.1,·,·,·,-6.7
C[C@H](CO)N1C[C@H](C)[C@@H](CN(C)S(=O)(=O)c2cn(C)cn2)Oc2c(NS(=O)(=O)c3ccc(Cl)cc3)cccc2C1=O,-3.3,·,·,·,·
Clc1cc(Cl)c2nc(N3CCCCC3)sc2c1,52.9*,59.8*,4.9,69.8,-8.4
CC(C)NC(=O)Nc1cccc2c1O[C@H](CN(C)Cc1ccc(-c3ccccc3)cc1)[C@@H](C)CN([C@@H](C)CO)C2=O,2.4,·,·,·,65.9*
Cc1ccccc1NC(=O)COC(=O)c1ccc(S(C)(=O)=O)c([N+](=O)[O-])c1,·,-6.1,4.0,-14.3,·
C[C@@H]1CN([C@H](C)CO)C(=O)c2cc(-c3ccncc3)cnc2O[C@@H]1CN(C)C(=O)c1ccncc1,-1.2,·,·,·,7.2
COc1ccc2cc(C3=CCCCC3)ncc2c1,8.3,42.4*,2.5,30.9,0.4
CC(C)(CO)NC(=O)CCCOc1ccc(Cl)cc1Cl,47.9*,·,4.6,67.4,-8.0
C[C@@H]1CN([C@@H](C)CO)C(=O)c2cc(C#CC(C)(C)O)cnc2O[C@@H]1CN(C)Cc1cccc(F)c1,-5.3,·,·,·,-1.7
COc1ccc(CN2C[C@@H](C)[C@H](OC)CN(C)C(=O)c3cc(NC(=O)c4nc5ccccc5s4)ccc3OC[C@H]2C)cc1,15.3,·,·,·,-0.7
CSCc1c(C(=O)NC2CCCc3ccccc32)oc2ccccc12 (configuration not stated),11.2,0.8,-0.5,-3.3,102.4*
CCC(=O)N(C)C[C@H]1Oc2cc(C3=CCCC3)ccc2S(=O)(=O)N([C@H](C)CO)C[C@H]1C,-11.7,·,·,·,-10.5
O=C(COC(=O)c1cc(=O)[nH]c2ccccc12)Nc1nc(-c2ccc(F)cc2)cs1,44.1*,23.8,3.4,45.8,3.0
C[C@@H]1CN([C@H](C)CO)C(=O)c2cc(NS(=O)(=O)c3ccccc3)ccc2O[C@@H](C)CCCCO[C@@H]1CN(C)S(=O)(=O)c1cccs1,0.6,·,·,·,·
O=C(OCCOc1ccccc1)c1n[nH]c2ccccc12,?,38.3*,4.3,106.0*,-10.7
CCOC(=O)c1ccc(NC(=O)N2CCCCC2)cc1,38.0,·,2.8,100.6*,137.1*
Oc1ccc(/C=C/c2cc(O)cc(O)c2)cc1,-3.5,0.0,2.4,104.2*,7.0
COc1ccccc1C(=O)Nc1ccc2c(c1)OC[C@@H](C)N(C(C)=O)C[C@@H](C)[C@@H](OC)CN(C)C2=O,-1.4,·,·,·,2.1
Cc1ccc(NC(=O)CS(=O)c2ccccc2N)c(C)c1 (configuration not stated),50.4*,-2.9,4.7,14.4,6.7
COc1ccccc1-c1cnc2c(c1)C(=O)N([C@@H](C)CO)C[C@H](C)[C@H](CN(C)Cc1ccncc1)O2,0.7,·,·,·,10.3
C[C@@H]1CN([C@H](C)CO)C(=O)c2cc(-c3cccnc3)cnc2O[C@@H]1CN(C)Cc1ccccc1,·,·,·,·,7.2
O=C(C[C@@H]1C=C[C@H](NC(=O)c2ccccc2)[C@@H](CO)O1)NCc1ccncn1,1.8,·,·,·,-5.8
SMILES,esBAF inh,Wnt bcat act,FXN GAA850 act,MITF TRPM1 HTS,Statin myotox sup
O=C(COc1ccc(Br)cc1Cl)c1ccc[nH]1,74.2*,18.6,6.5,101.9*,-3.7
CCOC(=O)c1cc(-c2ccccc2)sc1NC(=O)CC,·,7.6,-0.7,1.3,·
Cc1ccc2nc3ccc(N4CCCC4)nn3c(=O)c2c1,38.9,·,5.0,93.7*,-4.9
O=C(c1cccc(F)c1)N1C[C@H]2[C@@H](c3ccccc31)[C@@H](CO)N2C(=O)c1cccc(F)c1,-4.2,·,·,·,-5.2
OC(c1ccc(F)c(F)c1)c1nc(-c2ccccc2)cs1 (configuration not stated),-2.4,3.8,2.9,·,0.5
OCCCN=c1cc(-c2ccccc2)oc2ccc(Cl)cc12,72.3*,·,0.3,6.2,44.1
Nc1cccc2c1C(=O)N(C(=O)/C=C/c1cccc(Br)c1)C2=O,5.3,0.6,3.6,-26.6,24.7
Cc1ccc2nc(NC(=O)C3CC3C)sc2c1 (configuration not stated),71.7*,27.6,2.5,49.1,-23.4
CCOc1ccc2c(c1)C(=NNC(=O)c1ccncc1)c1cc(OCC)ccc1-2,54.5*,48.9*,4.2,3.2,-27.8
Cc1cc2c(c(=O)n1CCN(C)C)C(c1ccc(Br)cc1)C(C#N)=C(N)O2 (configuration not stated),2.6,·,1.4,3.0,-11.2
Cn1ccnc1SCC(=O)Nc1cccc(C(F)(F)F)c1,10.1,·,2.2,23.4,10.1
O=C(C[C@H]1CC[C@@H]2[C@H](COC[C@@H](O)CN2S(=O)(=O)c2ccc(F)cc2)O1)N[C@H]1CCN(Cc2ccccc2)C1,-2.3,·,·,·,5.4
O=C(N/N=C/c1ccc(Br)s1)c1cccs1,·,26.8,3.5,·,·
S=C(Nc1ccc2[nH]ccc2c1)NC1CCCCC1,66.1*,28.5,5.5,58.8,-4.9
COCCNC(=O)c1cc(-c2cccc(OC)c2)on1,10.8,·,6.5,?,1.2
CCc1ccc(NC(=O)Nc2cccc(OC)c2)cc1,62.1*,-3.5,4.5,50.6,5.0
COC(=O)C[C@H]1CC[C@@H]2[C@@H](COc3ccc(NC(=O)c4cccc(OC)c4)cc3C(=O)N2C)O1,-2.9,·,·,·,5.8
COc1ccc(C(=O)OCC(=O)N2CCN(C(=O)c3ccco3)CC2)cc1OC,·,-1.5,2.3,-9.1,88.2*
COc1ccc(-c2coc3cc(O)c(OC)cc3c2=O)cc1,23.1,9.3,3.2,66.6,5.1
CSc1ccccc1OCc1cc(C(=O)N2CCCC(C)C2)no1 (configuration not stated),61.8*,50.7*,4.5,158.6*,16.2
O=C(N/N=C/c1cccc2ccccc12)c1cccs1,67.4*,34.4*,7.4,55.9,14.1
Cc1ccc(NC(=O)c2ccc3c(c2)nnn3C)cc1,·,39.2*,3.5,52.5,·
Fc1cccc(CSc2ccc(-c3ccc4c(c3)OCO4)nn2)c1,37.9,-0.6,-0.2,41.6,16.4
COc1ncccc1-c1nnn(-c2ccc(Cl)c(Cl)c2)n1,87.7*,39.1*,3.8,102.2*,17.0
O=C(COc1cccc2cccnc12)NNC(=O)Nc1ccccc1,·,-2.1,0.5,4.7,·
CCC(=O)Nc1sc2c(c1C#N)CCCCC2,34.9,·,-2.5,49.1,10.9

# From PubChem
